Measured values from the supplement of paper PMC10849652.
Of roughly 7,900 targets only a part is listed; those with a hit were picked by preference. About 0.6% of all pairs of compound and target were hits. Values without a mark were called inactive.

Columns and labels:
Assay in all cases: log2 fold change, soluble protein after heating vs DMSO (PISA); higher = thermal stabilisation; K562 cells, 10 uM, 30 min; active = over 0.2 and 3.5 SD of the protein, either way, in both replicates (recomputed)
[1] = compound: COC1=CC=C(C=C1)CN2C=CC3=C2C=C(C=C3)C(=O)NO
Outline: (§1)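 Quantification of soluble protein used TMTpro 16plex LC-MS/MS, with channel sums equalised. Samples were the supernatant after 21,000xg for 90 min of pooled aliquots from K562 cells (2×10^6 cells/mL) treated with 10 μM compound for 30 min, heated for 3 min over 48°C-58°C, and extracted in PBS with 0.5% NP-40 at 4°C. Values, from duplicates, describe thermal stability against control samples on a log2 fold-change scale.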

filanesib = compound: CON(C)C(=O)N1N=C(c2cc(F)ccc2F)S[C@@]1(CCCN)c1ccccc1 [filanesib]
Outline: as §1

zotarolimus = compound: CO[C@H]1C[C@@H]2CC[C@@H](C)[C@@](O)(O2)C(=O)C(=O)N2CCCC[C@H]2C(=O)O[C@H]([C@H](C)C[C@@H]2CC[C@H](n3cnnn3)[C@H](OC)C2)CC(=O)[C@H](C)/C=C(\C)[C@@H](O)[C@@H](OC)C(=O)[C@H](C)C[C@H](C)/C=C/C=C/C=C/1C [zotarolimus]
Outline: as §1

idasanutlin = compound: COc1cc(C(=O)O)ccc1NC(=O)[C@@H]1N[C@@H](CC(C)(C)C)[C@](C#N)(c2ccc(Cl)cc2F)[C@H]1c1cccc(Cl)c1F [idasanutlin]
Outline: as §1

alisertib = compound: COc1cc(Nc2ncc3c(n2)-c2ccc(Cl)cc2C(c2c(F)cccc2OC)=NC3)ccc1C(=O)O [alisertib]
Outline: as §1

[2] = compound: COc1cc2nc(-c3cc(F)ccc3O)nc(N[C@@H]3CNC[C@H]3C(C)(C)O)c2cc1OC
Outline: as §1

gefitinib = compound: COc1cc2ncnc(Nc3ccc(F)c(Cl)c3)c2cc1OCCCN1CCOCC1 [gefitinib]
Outline: as §1

[3] = compound: COc1cccc2cc(-c3nc([C@H]4CC[C@H](C(=O)O)CC4)n4ncnc(N)c34)[nH]c12
Outline: as §1

lapatinib = compound: CS(=O)(=O)CCNCc1ccc(-c2ccc3ncnc(Nc4ccc(OCc5cccc(F)c5)c(Cl)c4)c3c2)o1 [lapatinib]
Outline: as §1

pictilisib = compound: CS(=O)(=O)N1CCN(Cc2cc3nc(-c4cccc5[nH]ncc45)nc(N4CCOCC4)c3s2)CC1 [pictilisib]
Outline: as §1

[4] = compound: CS(=O)(=O)c1ccc(-c2cnc(N)c(C(=O)Nc3ccccc3)n2)cc1
Outline: as §1

crizotinib = compound: C[C@@H](Oc1cc(-c2cnn(C3CCNCC3)c2)cnc1N)c1c(Cl)ccc(F)c1Cl [crizotinib]
Outline: as §1

[5] = compound: C[C@@H]1COCCN1C2=NC(=NC(=C2)C3(CC3)S(=O)(=O)C)C4=C5C=CNC5=CC=C4
Outline: as §1

[6] = compound: C[C@H](C1=CC=C(C=C1)C(=O)NC2=C3C=CNC3=NC=C2)N
Outline: as §1

duvelisib = compound: C[C@H](Nc1ncnc2nc[nH]c12)c1cc2cccc(Cl)c2c(=O)n1-c1ccccc1 [duvelisib]
Outline: as §1

gandotinib = compound: Cc1cc(Nc2cc(CN3CCOCC3)c3nc(C)c(Cc4ccc(Cl)cc4F)n3n2)n[nH]1 [gandotinib]
Outline: as §1

tozasertib = compound: Cc1cc(Nc2cc(N3CCN(C)CC3)nc(Sc3ccc(NC(=O)C4CC4)cc3)n2)n[nH]1 [tozasertib]
Outline: as §1

[7] = compound: Cc1cc(SCc2sc(-c3ccc(C(F)(F)F)cc3)nc2C)ccc1OCC(=O)O
Outline: as §1

doramapimod = compound: Cc1ccc(-n2nc(C(C)(C)C)cc2NC(=O)Nc2ccc(OCCN3CCOCC3)c3ccccc23)cc1 [doramapimod]
Outline: as §1

ispinesib = compound: Cc1ccc(C(=O)N(CCCN)[C@@H](c2nc3cc(Cl)ccc3c(=O)n2Cc2ccccc2)C(C)C)cc1 [ispinesib]
Outline: as §1

Chain of UniProt O95857 (O95857 whole entry, looked up): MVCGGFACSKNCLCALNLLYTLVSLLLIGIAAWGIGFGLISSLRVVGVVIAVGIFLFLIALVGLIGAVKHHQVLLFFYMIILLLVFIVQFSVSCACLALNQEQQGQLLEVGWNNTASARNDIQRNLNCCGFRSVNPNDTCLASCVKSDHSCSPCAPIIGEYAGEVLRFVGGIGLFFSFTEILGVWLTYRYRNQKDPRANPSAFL
Chain of UniProt Q96ET8 (Q96ET8 whole entry, looked up): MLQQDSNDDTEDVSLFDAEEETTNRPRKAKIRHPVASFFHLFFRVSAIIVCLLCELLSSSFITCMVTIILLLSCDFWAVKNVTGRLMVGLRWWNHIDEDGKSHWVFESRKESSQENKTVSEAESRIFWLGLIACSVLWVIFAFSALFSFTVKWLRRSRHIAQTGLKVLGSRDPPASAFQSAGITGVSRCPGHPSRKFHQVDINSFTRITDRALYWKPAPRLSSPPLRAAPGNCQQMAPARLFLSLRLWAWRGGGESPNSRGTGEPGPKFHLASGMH
Chain of UniProt Q502W6 (Q502W6 whole entry, looked up): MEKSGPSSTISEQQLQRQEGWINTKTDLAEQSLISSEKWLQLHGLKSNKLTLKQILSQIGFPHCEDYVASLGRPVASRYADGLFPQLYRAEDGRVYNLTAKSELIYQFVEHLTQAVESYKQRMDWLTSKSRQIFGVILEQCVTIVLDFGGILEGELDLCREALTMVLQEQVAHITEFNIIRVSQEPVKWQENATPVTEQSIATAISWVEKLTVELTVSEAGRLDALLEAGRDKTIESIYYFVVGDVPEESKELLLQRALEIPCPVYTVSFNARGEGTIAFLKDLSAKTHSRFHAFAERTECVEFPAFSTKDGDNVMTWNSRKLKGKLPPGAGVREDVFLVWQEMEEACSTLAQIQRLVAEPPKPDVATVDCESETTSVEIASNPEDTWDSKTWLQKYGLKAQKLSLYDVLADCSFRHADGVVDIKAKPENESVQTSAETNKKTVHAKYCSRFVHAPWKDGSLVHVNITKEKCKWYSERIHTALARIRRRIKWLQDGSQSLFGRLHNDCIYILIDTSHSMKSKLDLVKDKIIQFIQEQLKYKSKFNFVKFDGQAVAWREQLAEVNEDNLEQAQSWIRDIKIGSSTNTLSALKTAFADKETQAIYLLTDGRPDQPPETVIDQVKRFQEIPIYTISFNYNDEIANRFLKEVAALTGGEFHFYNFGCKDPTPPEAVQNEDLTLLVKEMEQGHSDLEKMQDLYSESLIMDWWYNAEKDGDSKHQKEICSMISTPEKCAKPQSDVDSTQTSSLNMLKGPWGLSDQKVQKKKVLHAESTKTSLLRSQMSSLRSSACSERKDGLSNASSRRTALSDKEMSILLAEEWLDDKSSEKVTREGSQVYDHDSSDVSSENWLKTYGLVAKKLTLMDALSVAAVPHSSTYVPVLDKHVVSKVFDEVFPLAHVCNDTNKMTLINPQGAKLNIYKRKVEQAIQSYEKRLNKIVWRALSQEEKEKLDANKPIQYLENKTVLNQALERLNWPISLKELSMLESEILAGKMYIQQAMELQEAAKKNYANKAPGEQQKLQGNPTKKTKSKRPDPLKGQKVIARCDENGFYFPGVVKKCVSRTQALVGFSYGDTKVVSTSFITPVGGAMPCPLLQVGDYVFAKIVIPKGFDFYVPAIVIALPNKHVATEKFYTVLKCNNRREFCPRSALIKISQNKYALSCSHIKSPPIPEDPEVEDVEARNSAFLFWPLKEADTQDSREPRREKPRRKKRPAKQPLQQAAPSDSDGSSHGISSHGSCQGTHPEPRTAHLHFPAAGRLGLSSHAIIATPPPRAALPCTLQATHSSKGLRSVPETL
Chain of UniProt Q86SZ2 (Q86SZ2 whole entry, looked up): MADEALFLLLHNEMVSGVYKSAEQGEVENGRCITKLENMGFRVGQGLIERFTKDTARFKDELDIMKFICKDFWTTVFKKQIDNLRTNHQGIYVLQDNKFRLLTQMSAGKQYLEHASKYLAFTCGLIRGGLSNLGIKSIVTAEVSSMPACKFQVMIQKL
Chain of UniProt Q96AJ9 (Q96AJ9 whole entry, looked up): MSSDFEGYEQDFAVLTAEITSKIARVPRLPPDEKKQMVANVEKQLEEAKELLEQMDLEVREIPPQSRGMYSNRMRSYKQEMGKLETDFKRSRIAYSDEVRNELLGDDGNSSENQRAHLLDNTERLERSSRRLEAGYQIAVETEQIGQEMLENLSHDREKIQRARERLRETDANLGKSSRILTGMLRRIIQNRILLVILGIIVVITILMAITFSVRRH
Chain of UniProt Q9C035 (Q9C035 whole entry, looked up): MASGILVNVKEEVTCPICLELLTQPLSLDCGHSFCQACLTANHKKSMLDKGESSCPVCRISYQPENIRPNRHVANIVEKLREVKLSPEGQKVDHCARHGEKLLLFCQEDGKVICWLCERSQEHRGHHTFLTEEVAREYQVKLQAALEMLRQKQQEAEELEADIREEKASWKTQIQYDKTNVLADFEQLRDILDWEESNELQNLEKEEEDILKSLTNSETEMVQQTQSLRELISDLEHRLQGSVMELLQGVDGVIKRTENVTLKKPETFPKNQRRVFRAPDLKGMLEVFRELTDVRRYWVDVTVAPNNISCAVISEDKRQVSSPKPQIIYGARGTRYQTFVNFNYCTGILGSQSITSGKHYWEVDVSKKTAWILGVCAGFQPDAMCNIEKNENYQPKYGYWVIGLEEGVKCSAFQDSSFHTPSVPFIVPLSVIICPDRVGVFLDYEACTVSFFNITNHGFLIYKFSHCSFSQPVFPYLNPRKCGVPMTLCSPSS
Chain of UniProt P61960 (P61960 whole entry, looked up): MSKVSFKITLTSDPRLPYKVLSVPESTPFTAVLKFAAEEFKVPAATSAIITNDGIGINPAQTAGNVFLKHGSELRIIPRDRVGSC
Chain of UniProt Q629K1 (Q629K1 whole entry, looked up): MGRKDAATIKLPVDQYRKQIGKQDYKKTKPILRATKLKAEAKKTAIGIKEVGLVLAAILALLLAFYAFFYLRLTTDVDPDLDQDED
Chain of UniProt P98170 (P98170 whole entry, looked up): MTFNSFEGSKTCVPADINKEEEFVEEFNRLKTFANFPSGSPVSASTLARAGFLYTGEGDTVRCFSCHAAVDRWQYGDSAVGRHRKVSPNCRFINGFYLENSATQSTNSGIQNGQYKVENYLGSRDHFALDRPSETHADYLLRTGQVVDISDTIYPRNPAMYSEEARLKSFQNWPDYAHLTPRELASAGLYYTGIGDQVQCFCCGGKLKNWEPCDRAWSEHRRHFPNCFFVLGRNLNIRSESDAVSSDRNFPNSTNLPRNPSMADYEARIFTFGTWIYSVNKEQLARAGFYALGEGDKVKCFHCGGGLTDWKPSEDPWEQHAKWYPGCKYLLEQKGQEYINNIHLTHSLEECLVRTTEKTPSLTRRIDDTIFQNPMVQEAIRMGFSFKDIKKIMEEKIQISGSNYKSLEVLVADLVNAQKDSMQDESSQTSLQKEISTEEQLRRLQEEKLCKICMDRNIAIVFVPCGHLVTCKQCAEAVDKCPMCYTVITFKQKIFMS

| Target | log2 fold change [1] | log2 fold change (filanesib) | log2 fold change (zotarolimus) | log2 fold change (idasanutlin) | log2 fold change (alisertib) | log2 fold change [2] | log2 fold change (gefitinib) | log2 fold change [3] | log2 fold change (lapatinib) | log2 fold change (pictilisib) | log2 fold change [4] | log2 fold change (crizotinib) | log2 fold change [5] | log2 fold change [6] | log2 fold change (duvelisib) | log2 fold change (gandotinib) | log2 fold change (tozasertib) | log2 fold change [7] | log2 fold change (doramapimod) | log2 fold change (ispinesib) |
| --- | --- | --- | --- | --- | --- | --- | --- | --- | --- | --- | --- | --- | --- | --- | --- | --- | --- | --- | --- | --- |
| TRAPPC6B (UniProt Q86SZ2) | 0.055 | -0.023 | 0.012 | -0.023 | -0.009 | -0.003 | 0.042 | 0.028 | 0.019 | 0.02 | -0.008 | 0.024 | 0.111 | -0.069 | 0.044 | -0.045 | 0.014 | -0.014 | 0.025 | 0.014 |
| UFM1 (UniProt P61960) | 0.048 | -0.08 | -0.139 | 0.28 | -0.001 | 0.01 | 0.069 | 0.055 | -0.002 |  | 0.021 | 0.004 | 0.178 | -0.062 | 0.146 |  | -0.056 | -0.043 | -0.037 | 0.158 |
| VTI1A (UniProt Q96AJ9) | 0.014 | -0.015 | -0.024 | -0.023 | -0.039 | -0.003 | 0.024 | 0 | 0.021 | -0.022 | -0.007 | -0.072 | 0.038 | -0.022 | 0.1 | 0.046 | 0.038 | -0.019 | 0.054 | -0.237 |
| UBAP2L (UniProt F8W726) |  |  |  |  | -0.074 | -0.069 | -0.012 | -0.084 | 0.067 | 0.078 |  |  |  |  |  | -0.072 | -0.003 |  |  |  |
| TVP23C (UniProt Q96ET8) |  |  | -0.006 | -0.124 | 0.007 | -0.024 |  | 0.235 | -0.14 | -0.029 |  |  |  | 0.03 | -0.065 | -0.016 | -0.028 | -0.092 |  |  |
| VWA3B isoform 6 (UniProt Q502W6) | -0.156 |  | -0.083 | -0.41 | -0.081 | -0.272 | 0.008 | -0.022 | 0.079 | 0.118 |  | -0.012 | 0.074 | 0.045 | 0.337 | -0.08 | 0.028 | 0.172 | 0.079 | -0.266 |
| XIAP (UniProt P98170) |  | 0.046 | 0.008 | 0.009 | 0.089 | 0.085 | 0.115 | 0 | -0.01 | 0.054 | 0.125 |  | 0.092 | -0.09 | 0.068 | 0.061 | -0.01 | -0.036 |  |  |
| TSPAN13 (UniProt O95857) |  | -0.041 | 0.022 |  | -0.164 | -0.013 | 0.047 | -0.064 | -0.053 | 0.053 | -0.055 |  | 0.4 | -0.17 | 0.045 | -0.05 | -0.06 | -0.124 |  | -0.03 |
| TRIM5 (UniProt Q9C035) |  | 0.121 | -0.066 | -0.086 |  |  |  |  |  |  | -0.032 |  | 0.037 | 0.148 | -0.109 |  | -0.096 | -0.127 |  | -0.821 (active) |
| TRIQK (UniProt Q629K1) | -0.002 | 0.1 | -0.08 |  | -0.142 |  |  | 0.106 |  |  | 0.003 | 0.024 | 0.072 | 0.017 | 0.073 |  | -0.003 | -0.006 | 0.008 | 0.182 |
